PubChem BioAssay (NCATS)
Inconclusive results are not listed. Entries that show only a call come without a potency. Calls of active or inactive are those of the source. Calls follow the shape of the dose curve; as a rule, active = well fitted inhibition curve with a large enough effect; inconclusive = small, poorly fitted or top-dose-only effect; inactive = no such curve, though single readings can be large or run the other way.
Potency is read from the fitted curve at half-maximal effect.

The compounds below were run against Cytochrome P450 3A7 (Homo sapiens) (UniProt P24462) (assay: Cytochrome P450 family 3 subfamily A member 7 (CYP3A7) small molecule antagonists: luciferase biochemical qHTS assay (AID 1963596; also: nearly all actives have a fitted effect of over 40% in size)). Settings: P450-Glo CYP3A7 enzyme luminescence, 1 h; series mostly up to 57.4 µM.
Cytochrome P450 3A7 (Homo sapiens), sequence (P24462 whole entry, looked up): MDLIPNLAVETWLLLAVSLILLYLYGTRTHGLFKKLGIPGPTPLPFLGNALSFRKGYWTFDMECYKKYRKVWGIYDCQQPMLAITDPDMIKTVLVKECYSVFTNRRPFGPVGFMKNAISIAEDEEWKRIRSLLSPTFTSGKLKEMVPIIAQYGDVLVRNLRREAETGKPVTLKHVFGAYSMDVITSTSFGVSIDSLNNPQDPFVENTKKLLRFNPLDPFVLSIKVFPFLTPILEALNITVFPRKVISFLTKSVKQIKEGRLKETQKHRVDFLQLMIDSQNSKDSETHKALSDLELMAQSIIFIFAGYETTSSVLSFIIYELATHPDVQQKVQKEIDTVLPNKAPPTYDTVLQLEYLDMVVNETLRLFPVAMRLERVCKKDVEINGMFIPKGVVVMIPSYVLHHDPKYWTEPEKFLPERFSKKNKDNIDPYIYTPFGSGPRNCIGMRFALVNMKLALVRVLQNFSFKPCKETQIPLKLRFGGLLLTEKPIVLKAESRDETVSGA
In short: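 Compounds were screened in qHTS format for interference with CYP3A7 turnover of a proluciferin substrate. Reactions ran 1 h at room temperature after NADPH regeneration solution was added, then luciferin product was detected by luminescence.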
For Oc1ccc(C2(c3ccccc3F)CCC(F)(F)CC2)cc1, the Potency was 5.01 µM (active).
For COC(C(=O)N1Cc2[nH]nc(NC(=O)c3ccc(N4CCN(C)CC4)cc3)c2C1)c1ccccc1 (configuration not stated), the Potency was “inactive”.
With CC(C)NC(=O)c1ccc(C#Cc2ccncc2)cn1 the Potency was “inactive”.
Cc1ccccc1NC(=O)Nc1ccc(CN2C(=O)N([C@@H](CC(C)C)C(=O)N[C@@H](CC(=O)O)c3ccccc3)C(=O)C2(C)C)cc1 was tested, and the Potency was “inactive”.
For O=C(O)CCC(=O)C(=O)O, the Potency was “inactive”.
For NS(=O)(=O)c1ccc(NC(=O)Nc2ccc(F)cc2)cc1, the Potency was “inactive”.
O=S(O)CO was tested, and the Potency was “inactive”.
Nc1ccn(C2O[C@H](CO)[C@@H](O)[C@@H]2O)c(=O)n1 (some centres not stated) was tested, and the Potency was “inactive”.
With COc1ccccc1NC(=O)Cc1c(C(=O)O)[nH]c2ccc(Cl)cc12 the Potency was “inactive”.
In the case of CNC1CCN(C(Cc2cccc(-c3ccncc3)c2)C(=O)c2sc3c(F)ccc(F)c3c2Cl)CC1 (configuration not stated), the Potency is reported as 2.39 µM (active).
O=C(O)c1cc(C(F)(F)F)ccc1N1CC[C@H](OCc2ccccn2)C1 was tested, and the Potency was “inactive”.
In the case of O=[N+]([O-])c1cn2c(n1)OC[C@@H](OCc1ccc(-c3ccc(OC(F)(F)F)cc3)nc1)C2, the Potency is reported as “inactive”.
In the case of CCCCCCOC(=O)c1cccnc1, the Potency is reported as “inactive”.
With CC1(C)Oc2ncnc(N)c2N=C1c1ccc(C23CCC(CC(=O)O)(CC2)CC3)cc1 the Potency was “inactive”.
In the case of CN1C(=O)OC(C)(C)C1=O, the Potency is reported as “inactive”.
In the case of FC(F)OC(Cl)C(F)(F)F (configuration not stated), the Potency is reported as “inactive”.
In the case of N#Cc1c[nH]c2c(C(=O)N3CCN(CCc4ccc(F)cc4)CC3)cccc12, the Potency is reported as “inactive”.
With COc1cc(C(=O)NC(c2ccc(Cl)cc2)c2cc(Cl)c3cccnc3c2O)cc(OC)c1OC (configuration not stated) the Potency was “inactive”.
CCOc1ccc(NC(=O)Cn2cc(C(=O)c3cccs3)c3ccccc32)cc1 was tested, and the Potency was “inactive”.
With CN(C)C(=O)NC1CCC(CCN2CCN(c3cccc(Cl)c3Cl)CC2)CC1 (configuration not stated) the Potency was “inactive”.
In the case of O=C(CSc1nc(-c2ccc(F)cc2)nc2c1Cc1ccccc1O2)Nc1cccc(C(=O)O)c1, the Potency is reported as “inactive”.
In the case of CCCCCCCCNC(C)C(O)c1ccc(SC(C)C)cc1 (configuration not stated), the Potency is reported as “inactive”.
